Screening data deposited in PubChem by National Center for Advancing Translational Sciences (NCATS).
AMA1-RON2 inh – AMA1-RON2 (P. falciparum) interaction inhibition; AlphaScreen AMA1-biotinylated RON2 peptide binding; Potency, µM (doses to about 58.2 µM), for the others: top-dose activity change, negative = inhibition, actives largely listed as inhibitors; 360,000 compounds, 0.2% hits; AID 720542;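 further: 0% = vehicle wells and -100% = peptide control; nearly all actives have a fitted effect of over 45% in size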
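AMA1 (3D7) with his tag at 25 nM final met compounds first, then biotinylated RON2 peptide at 25 nM; detection used donor plus acceptor beads, 10 µg/mL apiece, read by AlphaScreen after 30 min at room temperature.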
Pf growth 96h – P. falciparum growth inhibition at 96 hours; Potency, µM (doses to about 28.7 µM), without a hit: at the highest dose activity change, negative = inhibition, usual class: inhibitors; P. falciparum luciferase reporter growth, 96 h; 320,000 compounds, 6.9% hits
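Delayed-death screen, second-generation endpoint: infected erythrocytes, 2% hematocrit, 0.05% parasitemia final; 96 hours at 37 C, 5% CO2; luciferase detection reagent; luminescence decrease equals reduced growth.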
VACV mCherry inh – inhibitors of vaccinia virus infection (mCherry reporter signal); Vaccinia virus mCherry reporter infection, fluorescence; Potency, µM (series often up to 36.5 µM), for the others: at the highest dose activity change, negative = inhibition, hits mostly inhibitors; 310,000 compounds, 0.63% hits; AID 720579; calls by dose curve; tested in A549 cells; further: nearly all actives have a fitted effect of over 35% in size
Pf growth 48h – P. falciparum growth inhibition at 48 hours (one generation); P. falciparum luciferase growth in erythrocytes, 48 h; Potency, µM (series often up to 28.7 µM), for inactives: top-dose activity change, negative = inhibition, actives largely listed as inhibitors; 310,000 compounds, 5.9% hits
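First compound was added to culture medium, then infected red cells at 0.1% parasitemia and 2% hematocrit (final). After incubation at 37 C under 5% CO2, luciferase detection reagent was dispensed and light output recorded.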
Vaccinia Venus – inhibitors of vaccinia virus (Venus reporter). Vaccinia virus Venus reporter expression, fluorescence. 330,000 compounds, 0.46% hits. Potency, µM (doses to about 36.5 µM), inactives show top-dose activity change, negative = inhibition, actives largely listed as inhibitors. AID 720580; calls by dose curve; tested in A549 cells; further: nearly all actives have a fitted effect of over 30% in size
* marks the source's active call; other numbers are inactive results; i = inactive; ? = inconclusive; / = no result given. Rows were chosen to be rich in hits. Some 8.7% of all compounds tested hit in one or more screens of this group. Unless noted, the call rests on the fitted dose curve; in most records, active means well fitted curve in the direction sought with a large enough effect; inconclusive means small, poorly fitted or top-dose-only effect, or another doubt; inactive means no such curve, though single readings can be large; an effect the other way counts as inactive or inconclusive. Unless noted, on the % scale 0 is the no-effect control and ±100 the full control effect; potency means the concentration at half of the fitted maximal effect.

SMILES | AMA1-RON2 inh | Pf growth 96h | VACV mCherry inh | Pf growth 48h | Vaccinia Venus
COc1ccc(-c2nc(CN3CCN(C(=O)c4ccco4)CC3)c(C)o2)c(OC)c1C | -0.2% | 53.0% | ? | 7.38µM* | -25.9%
O=C(COC(=O)c1ccccc1OCCOc1ccccc1)Nc1ccccc1Br | / | / | -6.9% | / | -16.2%
Nc1c(C(=O)NCc2ccco2)c2nc3ccccc3nc2n1CCN1CCOCC1 | 49.7% | -38.8% | / | / | /
Cc1ccc(-c2nnn(CC(=O)N(Cc3cccs3)C(C(=O)NCC3CCCO3)c3ccco3)n2)o1 (configuration not stated) | -1.5% | 0.0% | / | ? | /
CCOCCCNC(=O)C1(O)c2ccccc2NC(=O)N1c1ccc(Cl)c(Cl)c1 (configuration not stated) | -1.3% | ? | -22.2% | 0.7% | -9.1%
O=C(c1ccc([N+](=O)[O-])cc1[N+](=O)[O-])N1CCc2ccccc21 | -5.0% | ? | 2.24µM* | -14.7% | ?
COc1cc(N=Nc2cccc(S(N)(=O)=O)c2)c2ccccc2c1N | -25.4% | 2.94µM* | ? | 4.15µM* | 54.0%
COc1ccc(-c2cc(C)no2)cc1S(=O)(=O)N1CCN(c2ccc(C(C)=O)cc2)CC1 | / | / | -19.8% | / | -20.1%
O=C(Cc1coc2ccc3ccccc3c12)N1CCN(c2ncccn2)CC1 | 3.0% | 8.28µM* | / | ? | /
O=C(NCc1ccc2c(c1)OCO2)Nc1cccc(Cl)c1 | -2.7% | 2.4% | / | 22.0% | /
COC(=O)[C@@H]1C2CC3c4[nH]c5cc(OC)ccc5c4CCN3CC2C[C@H](OC(=O)c2cc(OC)c(OC)c(OC)c2)C1OC (some centres not stated) | / | / | -6.4% | / | -27.0%
O=c1oc2ccccc2cc1-c1cn2cc(Cc3ccccc3F)sc2n1 | / | / | ? | / | -22.4%
CC(=O)N(CCC(c1ccccc1)c1ccco1)Cc1cccs1 (configuration not stated) | 13.8% | 1.4% | -6.7% | 48.2% | -29.8%
CCOc1ccc2nc(SCC(=O)Nc3ccc4c(c3)OCCO4)[nH]c2c1 | -13.0% | / | -21.7% | 2.6% | -14.3%
CC1CCCCN1CCNC(=O)C1CCN(S(=O)(=O)c2cccc3cccnc23)CC1 (configuration not stated) | 0.0% | 4.65µM* | 12.5% | ? | -1.7%
CCn1nnc2c(N3CCCC3)ncnc21 | / | / | -0.8% | / | -18.4%
COc1ccc(C(=O)N(CN2CCCC2=O)c2ccccc2OC)cc1OC | 3.8% | 0.0041µM* | / | 2.5% | /
COc1ccccc1OC(C)C(=O)N1CCc2ccccc21 (configuration not stated) | -0.5% | -5.4% | -22.6% | 10.4µM* | -17.2%
O=C(C1CCC1)N1CCc2cc(S(=O)(=O)N3CCN(c4ccccn4)CC3)ccc21 | -3.6% | -1.7% | -4.3% | 10.4µM* | -24.2%
Cc1ccccc1NC(=O)CSc1nc2ccc(NC(=O)c3ccccc3)cc2s1 | / | / | -0.8% | / | 13.6%
CC(c1ccccc1)n1c(SCC(=O)N2CC(=O)Nc3ccccc32)nc2ccccc2c1=O (configuration not stated) | 16.5% | 5.22µM* | -28.4% | 13.1µM* | ?
N#C/C(=C\c1cc([N+](=O)[O-])c(N2CCOCC2)cc1N1CCOCC1)c1nc2ccccc2[nH]1 | 5.5% | 11.7µM* | -18.0% | ? | -10.7%
Cc1ccc(/C=N/N2CCN(Cc3ccccc3)CC2)cc1 | 12.6µM* | 33.4% | -19.2% | 18.8% | -16.9%
COc1ccc(OC)c(C2c3c(oc4ccc(C)cc4c3=O)C(=O)N2CCCN(C)C)c1 (configuration not stated) | / | / | i | / | -11.0%
O=C(c1ccccc1)c1cn(CC(=O)N2CCCC2)c2ccccc12 | 5.1% | 3.7µM* | i | / | -4.9%
